Mcl1 Noxa PPI = Mcl-1/Noxa interaction inhibition | inhibition, % at 21.7 µM | 220,000 tested, 1.5% active | Q07820 | AID 1022 | TR-FRET Mcl-1/Noxa peptide binding, 2 h;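 active means compounds that cut the protein-peptide binding signal by more than 50% relative to plate controls in a single-dose test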;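 further: His-tagged Mcl-1 with rhodamine Noxa BH3 peptide and terbium anti-His antibody; 0% = Mcl-1 plus Noxa peptide wells and 100% = peptide-only wells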
14-3-3 Bad inh = disrupts binding of bovine 14-3-3 zeta to phospho-Bad peptide. P63103. TR-FRET 14-3-3zeta/Dy647-pBad peptide displacement, 1 h. inhibition, % at 21.7 µM. 220,000 tested, 0.71% active;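 active means inhibition above about 70%, limit read from the data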;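 further: 0% = full 14-3-3 plus peptide FRET controls and 100% = background without 14-3-3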
Target sequence (P63103 whole entry, looked up): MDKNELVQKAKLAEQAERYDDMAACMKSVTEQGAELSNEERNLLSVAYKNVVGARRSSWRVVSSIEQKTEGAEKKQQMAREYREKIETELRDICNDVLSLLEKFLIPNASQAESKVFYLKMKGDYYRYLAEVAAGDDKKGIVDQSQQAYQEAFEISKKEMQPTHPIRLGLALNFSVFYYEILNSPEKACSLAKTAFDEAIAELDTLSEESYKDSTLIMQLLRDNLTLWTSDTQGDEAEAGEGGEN
Mcl1-Bid inh = disrupts binding of human Mcl-1 to Bid peptide | Q07820 | TR-FRET Mcl-1/Bid-Dy647 peptide binding, 1536-well | inhibition, % at 21.7 µM | 220,000 tested, 0.97% active;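 active means compounds that cut the binding signal by more than half at the single screening dose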;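 further: His-tagged Mcl-1 with europium anti-His antibody binding Bid BH3 peptide; 0% = Mcl-1 plus peptide wells and 100% = peptide-only wells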
Bim-Mcl-1 = human Bim-Mcl-1 interaction inhibition. Q07820. Bead-based flow cytometry, Bim peptide-Mcl-1 binding. inhibition, % at 10 µM. 190,000 tested, 0.1% active. AID 1009; in the data active means inhibition above about 40%;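 further: 0% = no compound tracer wells and 100% = peptide blocker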
NCF1 inh = blocks human p47phox regulatory protein of NADPH oxidases; p47phox/p22phox peptide binding, fluorescence polarization, 2 h; inhibition, % at 24.7 µM; 220,000 tested, 0.53% active; AID 1274;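 active means inhibition above about 30%, limit read from the data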;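 further: 0% = p47phox with labelled peptide and 100% = labelled peptide alone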
Target sequence (P14598 whole entry, looked up): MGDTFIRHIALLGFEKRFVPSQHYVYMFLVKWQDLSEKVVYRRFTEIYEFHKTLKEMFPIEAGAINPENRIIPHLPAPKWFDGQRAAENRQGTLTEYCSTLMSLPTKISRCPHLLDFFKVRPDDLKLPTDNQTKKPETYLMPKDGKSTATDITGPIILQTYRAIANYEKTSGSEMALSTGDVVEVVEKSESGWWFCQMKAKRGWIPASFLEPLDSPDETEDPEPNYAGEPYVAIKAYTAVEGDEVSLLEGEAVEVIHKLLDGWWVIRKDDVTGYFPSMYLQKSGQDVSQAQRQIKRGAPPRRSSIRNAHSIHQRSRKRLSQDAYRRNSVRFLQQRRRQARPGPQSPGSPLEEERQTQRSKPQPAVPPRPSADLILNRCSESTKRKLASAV
The depositor's hits bear a star; / = no result shown; + = active, no number; ! = not active in a repeat; [ ] = remark or other dose. Shown are actives, neighbours in structure and some others; about 3.1% of the full set was active somewhere.

SMILES | Mcl1 Noxa PPI | 14-3-3 Bad inh | Mcl1-Bid inh | Bim-Mcl-1 | NCF1 inh
Oc1ccc(N=Nc2cccc(Cl)c2)cc1C=Nc1ccc(N2CCOCC2)cc1 | 86* | 16 | 56* | 0 | 1
Nc1c(C2=NCCO2)nnn1Cc1ccccc1 | -4 | 3 | 13 | -3 | 44*
CSc1nc(NCCOCCO)c2sc3nc(-c4ccco4)c4c(c3c2n1)CCC4 | 96* | 30 | 19 | 9 | -36
COc1ccc(C(=O)/C=C/C(=O)N(CC(=O)NC2CCCCC2)CC2CCCO2)c(O)c1 (stereo not drawn) | 68* | 4 | 30 | -6 | -4
CCOC(=O)c1ccc(NC(=O)Nc2ccc(Cl)cn2)cc1 | 13 | -2 | -6 | 0 | 36*
CCOC(=O)N1CCN(C(=O)c2ccc(CS(=O)(=O)c3ccccc3OC)o2)CC1 | 59* | -2 | -44 | 2 | -1
COCCCN(C(=O)Nc1cccc(Cl)c1)C(C)c1ccccn1 (stereo not drawn) | 10 | 73* | -8 | -3 | 11
CCOc1ccccc1NC(=O)N1CCC(NC(=O)c2cccc(C)c2)CC1 | 47 | 80*[fluorescence artefact?] | -18 | -2 | 13
CCOc1ccc(CCNC(=O)CCC(=O)Nc2ccc3nc(N4CCN(C)CC4)cc(C)c3c2)cc1OCC | 9 | 91* | -38 | 0 | -8
Cc1ccc(S(=O)(=O)N2CCOCC2)cc1N/N=C(\C#N)c1nc2ccccc2[nH]1 | 3 | -3 | -15 | 19 | -43
Oc1c(N=Nc2ccccn2)ccc2ccccc12 | / | -15 | -80 | 7 | 62*
CCN1CCN(C(=O)NC2CC(=O)N(c3ccc(OC)cc3)C2)CC1 (stereo not drawn) | -9 | -3 | -10 | 0 | -6
O=C(CCCN1C(=O)/C(=C\c2cccs2)SC1=S)NNC(=O)c1ccncc1 | -5 | -2 | -3 | -3 | -10
CC1Cc2ccccc2N1S(=O)(=O)c1cccc(C(=O)N2CCN(c3ncccn3)CC2)c1 (stereo not drawn) | 19 | -2 | -1 | -3 | -5
CC(Sc1nc(N)cc(=O)[nH]1)C(=O)Nc1cccc(Cl)c1 (stereo not drawn) | 8 | -7 | -23 | -4 | -11
Cc1ccc(NCC(=O)N=Nc2c(O)[nH]c3ccc([N+](=O)[O-])cc23)cc1 | 33 | -7 | -24 | / | -6
C/C(=N/NC(=O)c1cc2ccccc2cc1O)C1C(=O)c2ccccc2C1=O | 92* | 8 | 2 | 3 | -77
C#CCOCCOCCOCCNc1nc(N2CCN(C(=O)[C@H](Cc3ccc(O)cc3)n3cc(CCO)nn3)CC2)nc(N2CCN(C(=O)[C@H](Cc3ccc(O)cc3)n3cc(CCO)nn3)CC2)n1 | -30 | 73* | 20 | -2 | -8
CCN(CC)C(=O)CSc1nc2ccc(NC(=O)CSc3nccn3C)cc2s1 | 56* | -14 | 4 | 14 | -23
COc1ccc(OC)c(/C=N\NC(=O)CSc2nnc(CCCc3ccc(OC)c(C)c3)o2)c1 | -1 | -4 | -10 | -4 | -6
CC(=O)OCC1(C)CN(c2ccccc2)NC1=O (stereo not drawn) | 5 | -5 | -34 | -2 | -13
CC(=O)Nc1sc(N/N=C\c2ccccc2F)nc1-c1cccs1 | 62* | 5 | -9 | -8 | -10
COc1cc(C2Nc3cccc4cccc(c34)N2)cc(OC)c1O | 100* | -12 | 10 | 12 | -19
O=C(COc1ccccc1[N+](=O)[O-])Nc1ccc(NC(=O)c2cc3ccccc3o2)cc1 | -28 | 90* | 41 | -1 | 32*
O=C(NCCc1ccccc1)c1ccc(=O)oc1 | 6 | 5 | -28 | -2 | -5
SMILES | Mcl1 Noxa PPI | 14-3-3 Bad inh | Mcl1-Bid inh | Bim-Mcl-1 | NCF1 inh
Cc1cccc(NC(=O)Cn2cnc3c(oc4ccccc43)c2=O)c1C | -8 | -5 | -22 | -1 | 0
CC(C)(CC(=O)O)CC(=O)NCc1c(Cl)cccc1Sc1ccc(Cl)cc1 | 10 | -6 | 4 | / | -9
CCOC(=O)N1CCN(c2nc(C(F)(F)F)nc3c(C)cc(C)cc23)CC1 | 0 | 2 | -11 | -3 | -23
O=C1[C@H]2[C@@H](C(=O)N1c1cccc3ccccc13)C1(C(=O)c3ccccc3C1=O)N1CCC[C@@H]21 | 64* | 9 | -26 | -6 | -11
Cc1cc(C)c[n+](-c2nc3ccccc3nc2C(=C=[N-])C#N)c1 | 23 | -4 | -30 | 46*! | -28
C=C(C)C(=O)Nc1cccc(C2=NOC3(C2)C[C@H](C(N)=O)N(C(=O)CC)C3)c1 (stereo partly drawn) | 69* | 28 | -34 | / | -8
COc1cc(/C=N/N2C(=O)CSC2=S)cc(Br)c1O | 58* | 8 | -13 | -3 | -166
NC(=S)c1cc2cc(Cl)ccc2oc1=O | -17 | 2 | -45 | / | -14
COC(=O)CCc1nc2cc(Cl)ccc2n(Cc2ccccc2)c1=O | -21 | 2 | -25 | 4 | -7
Cc1csc(NC(=O)CSc2nnc(-c3ccoc3C)n2C(C)c2ccccc2)n1 (stereo not drawn) | 4 | -2 | -19 | / | -14
Cc1cc(Cl)c2cc3ccccc3cc2n1 | 13 | 0 | -9 | / | -4
N#CC1=C(N)Oc2ccc3ccc(O)cc3c2C1c1ccsc1 (stereo not drawn) | 29 | 2 | -7 | 13 | -104
O=C(N/N=C/c1cccs1)c1ccc2c(c1)OCO2 | -1 | -2 | 11 | -6 | 1
O=C1ON=C(c2ccccc2)/C1=C/c1cccnc1 | 23 | 3 | -11 | 2 | 4
CCNC(=O)CSc1nnc(-c2cc(-c3ccc(Cl)cc3)nc3ccccc23)o1 | -3 | -15 | -33 | 0 | -16
Cc1ccc(N2C(=O)CC(Cn3nc(C)cc3C)C2=O)cc1 (stereo not drawn) | 11 | / | 91* | 0 | -7
O=[N+]([O-])c1cccc(-c2nnc(-c3ccc4c(c3)OCO4)o2)c1 | 62* | 43 | 60* | 1 | 30
COc1ccccc1-c1c(C(F)(F)F)oc2cc(OCC(=O)Nc3ccccc3C(F)(F)F)ccc2c1=O | -11 | -7 | -19 | -6 | -4
Fc1cccc(Cc2noc(CN3CCCCC3c3ccccn3)n2)c1 (stereo not drawn) | 2 | -13 | -1 | 0 | -1
CCOC(=O)c1c(NC(=O)CSc2ccccc2C(=O)O)sc(C)c1C | 8 | 1 | -49 | 0 | 3
O=C(NNC(=O)c1ccc(NC(=O)c2ccccc2)cc1)c1ccccc1 | -17 | 2 | -31 | 0 | -14
O=[N+]([O-])c1cc(/C=N\Nc2nccs2)ccc1O | 101* | 75*[fluorescence artefact?] | 61* | 1 | -10
CC1CCCCN1C(=O)c1cc2nc(-c3ccccc3)cc(-c3ccccc3)n2n1 (stereo not drawn) | -4 | 7 | -12 | -4 | -32
CC(NC(=O)Nc1ccccc1)C(c1ccccc1)N1CCOCC1 (stereo not drawn) | 21 | -6 | -5 | -3 | -6
CN(C)/C=N/c1c(C#N)cnn1-c1ccc(C(F)(F)F)cn1 | -14 | -3 | -41 | -5 | 155*
Cc1ccc(-n2sc3ccccc3c2=O)cc1S(=O)(=O)N1CCCCC1 | 54* | 50 | -12 | -1 | 85*
CCN(c1ccc(NC(=O)COC(=O)c2cccs2)cc1)C(C)C | 87* | -8 | -44 | 0 | -2
NC(=O)[C@@H]1[C@@H]2C(=O)N(c3ccc(F)cc3)C(=O)[C@@H]2[C@H]2C=Cc3ccccc3N21 | 13 | 1 | 25 | / | -41

Assay outcomes (PubChem BioAssay)
